Data on three molecules can be found in PubChem BioAssay (NCATS).

Molecules are shown by their SMILES. “And” between values parts separate entries of the source, which are not always exact repeats. Identical values can stand only once. Inconclusive results are not listed. A structure can be active in one record and inactive in another. The source made the active and inactive calls. Unless noted, the call rests on the fitted dose curve; in most records, active means well fitted curve in the direction sought with a large enough effect; inconclusive means small, poorly fitted or top-dose-only effect, or another doubt; inactive means no such curve, though single readings can be large; an effect the other way counts as inactive or inconclusive.

The nature of assay [1]: AP1 Signaling Pathway (AID 357; active means well fitted curve in either direction with a large enough effect, not every such curve was filed as active; further: on the % scale 0 is the no-effect control and ±100 the full control effect). As to conditions: ME-180 AP-1-bla reporter, EGF-induced, beta-lactamase ratio, 5 h. Summed up: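 AP-1-bla ME-180 cells with beta-lactamase reporter under AP-1 response element, stimulated with EC50 EGF; compounds titrated, 5 hours at 37 degrees Celsius. CCF4 read at 460/530 nm ratio; positive and negative modulators judged by AC50.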
The target of assay [2] is Cytochrome P450 1A2 (Homo sapiens) (UniProt P05177). Put plainly: p450-cyp1a2 (AID 410; calls by dose curve; further: potency means the concentration at half of the fitted maximal effect). Summed up:
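Inhibition was calculated relative to 57 uM furafylline (full inhibition). The reaction used human CYP1A2 at 20nM with Luciferin-ME at its Km, 100uM, driven by an NADPH-regenerating system for 60 min at room temperature.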

Assay [3] can be described thus: NFAT Signaling Pathway (AID 444; active means well fitted curve in either direction with a large enough effect, not every such curve was filed as active;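 further: carbachol stimulus at about its EC50 of 1 µM final; on the % scale 0 is the no-effect control and ±100 the full control effect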). As to conditions: Jurkat NFAT-bla M1, carbachol, beta-lactamase ratio, 5 h. Summed up:
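Jurkat cells carrying an NFAT-driven β-lactamase reporter and co-transfected muscarinic M1 receptor were treated with compound plus carbachol (1 uM final, an EC50 level) for 5 h at 37 °C. CCF4 loading followed for 1 h at RT; 460/530 nm ratio gave %activity.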

Assay [4] has as its target Glucocorticoid receptor (Homo sapiens) (UniProt P04150). Put plainly: GR-GFP Redistribution (AID 450;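 active means compounds whose dose series gives a full or clear partial fitted curve of increased nuclear translocation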; further: potency means the concentration at half of the fitted maximal effect). Particulars: U2OS GR-GFP nuclear translocation, laser cytometry, 2 h.
For assay [5] the target is unchanged. Description: GR-EFC Redistribution (AID 451; calls by dose curve; further: potency means the concentration at half of the fitted maximal effect). Particulars: CHO-K1 GR-EFC translocation, beta-gal luminescence, 2 h. A digest of the protocol:
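CHO-K1 cells stably expressing nuclear-localized β-gal enzyme acceptor and GR fused C-terminally to the enzyme donor fragment; ligand-driven nuclear translocation restores β-gal by complementation. Compounds titrated up to 46 uM final, 2 h at 37 °C; luminescence read.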

The target in assay [6] is Mitogen-activated protein kinase 10 (Mus musculus) (UniProt Q61831). Description: JNK3 AlphaScreen Assay (AID 530; active means well fitted curve in either direction with a large enough effect, not every such curve was filed as active;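 further: kinase came from lysate of stimulated human HepG2 cells; signal reports phosphorylation of biotinylated GST-cJun 1-79 at Ser73 with 10 µM ATP; on the % scale 0 is the no-effect control and ±100 the full control effect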). A digest of the protocol:
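JNK3 came from HepG2 lysates pre-activated with IL-1beta and TNF-alpha and phosphorylated biotinylated GST-cJun (1-79) at 10 uM ATP, pH 7.6, room temperature. Compounds were titrated. AlphaScreen signal used anti-phospho-cJun (Ser73) antibody.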
For orientation: Bead proximity is the source of the signal in Alpha formats.

Assay [7] addresses 3',5'-cyclic-AMP phosphodiesterase 4B (Homo sapiens) (UniProt Q07343). Description: qHTS Assay for Inhibitors of PDE-IV (AID 607; active means well fitted activation curve with a large enough effect in the main read-out, with a control signal flat, not every such curve was filed as active; further: % of control where 0% means no effect). A digest of the protocol: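 HEK293 ACTOne cells with CNG channel (1000/well), endogenous PDE4; membrane potential dye, compounds up to 22.9 uM final. Fluorescence Ex 535/Em 590; RO 20-1724 (100 uM final) as reference.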
In assay [8] the target is Guanine nucleotide-binding protein G(i) subunit alpha-1 (Homo sapiens) (UniProt P63096). Description: qHTS Assay for Inhibitors of RGS12 GoLoco Motif Activity (Green Fluorophore) (AID 879).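 Further: 0% = labeled peptide with Gαi1 and full inhibition = labeled peptide alone without protein; negative values mean loss of peptide binding seen as reduced polarization.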 A digest of the protocol: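 Fluorescence polarization assay: 50 nM Gαi1 with 10 nM FITC-labeled RGS12 GoLoco peptide in 10 mM Tris pH 7.5, 150 mM NaCl, 0.1 mM GDP, 0.05% NP40, 10 min at room temperature with compound.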

The target in assay [9] is Cytochrome P450 3A4 (Homo sapiens) (UniProt P08684). Description: qHTS Assay for Activators of Cytochrome P450 3A4 (AID 885). Further: nearly all actives have a fitted effect of over 65% in size. Summed up:
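Human CYP3A4 (20 nM) with Luciferin-PPXE at 25 uM (its KM) in 200 mM KPO4; 10 min compound preincubation, then NADPH regeneration and 60 min reaction at RT. Luciferin read by luminescence; normalized to 57 uM ketoconazole full inhibition.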
For orientation: qHTS replaces the single test concentration by a dilution series.

The target of assay [10] is Cytochrome P450 2D6 (Homo sapiens) (UniProt P10635). Put plainly: qHTS Assay for Inhibitors and Substrates of Cytochrome P450 2D6 (AID 891). Further: nearly all actives have a fitted effect of over 60% in size. Further: potency means the concentration at half of the fitted maximal effect. Summed up: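 Human CYP2D6 (5 nM) with 30 uM Luciferin-ME EGE (at Km) in 100 mM KPO4, compound preincubated 10 min, then NADPH regeneration system for 60 min at room temperature. Luciferin read by luminescence; normalized to 1.43 uM quinidine.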

Assay [11] addresses Cytochrome P450 2C19 (Homo sapiens) (UniProt P33261). Put plainly: qHTS Assay for Inhibitors and Substrates of Cytochrome P450 2C19 (AID 899). Further: nearly all actives have a fitted effect of over 60% in size. Further: potency means the concentration at half of the fitted maximal effect. A digest of the protocol: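 Human CYP2C19 (5nM) with Luciferin-H EGE at 10uM (its KM) in 50mM KPO4 was preincubated with compound for 10 min at 37C. NADPH regeneration started a 60 min 37C reaction. Luciferin was read by luminescence, normalized to 57uM ketoconazole.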

The nature of assay [12]: Confirmation and Secondary Assay for Modulators of Hemoglobin Beta Chain Splicing at IVS2 654 locus (AID 910).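 Further: per-well total GFP intensity by laser scanning cytometry after 2-day treatment; % of control where 0% means no effect.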 A digest of the protocol: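 HeLa cells stably carrying EGFP interrupted by mutant beta-globin IVS2-654 intron (CMV-driven) were treated with compound for 2 days at 37C; corrected splicing was scored as total peak GFP intensity per well (488 nm excitation, 500-520 nm emission).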

Assay [13] can be described thus: qHTS Assay for Identification of Small Molecule Agonists for Thrombopoietin (TPO) Signaling Pathway (AID 917). Further: on the % scale 0 is the no-effect control and ±100 the full control effect. Summed up:
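Murine Ba/F3 cells stably expressing human TPO receptor and a Glycoprotein IIb promoter–luciferase reporter were IL-3-starved overnight, then treated with compounds plus TPO (26 pM final, its EC50) for 24 hrs at 37 C; luminescence was read.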

Assay [14] in a line: Confirmation and Secondary Assay for Modulators of Hemoglobin Beta Chain Splicing at IVS2 705 locus (AID 930).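 Further: HeLa cells stably expressing the EGFP-705 splicing reporter; GFP fluorescence per well restored by corrected splicing of the IVS2-705 intron in EGFP; % of control where 0% means no effect.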 Summed up: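 Stable HeLa line with EGFP disrupted by mutant beta-globin intron 2 (705). Overnight attachment, then 2 days of compound at 37C, 5% CO2. Signal: peak GFP intensity summed over objects 5-250 µm.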
Assay [15] addresses Pyruvate kinase (Leishmania mexicana) (UniProt Q27686). Put plainly: qHTS Validation Assay for Inhibitors of Leishmania Mexicana Pyruvate Kinase (AID 945).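 Further: 0% = DMSO only neutral control wells.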 A digest of the protocol: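 Mutant LmPYK (E451W), 0.2 nM, plus 0.5 mM PEP and 0.1 mM ADP in 50 mM imidazole pH 7.2 containing 0.01% Tween 20 and 0.05% BSA. Incubated 1 h at room temperature; luminescence via PKLight, normalized to DMSO.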

The target of assay [16] is Pyruvate kinase PKM (Homo sapiens) (UniProt P14618). Put plainly: qHTS Assay for Activators of Human Muscle Pyruvate Kinase (AID 954; active means well fitted curve in the direction sought with a large enough effect, not every such curve was filed as active;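 further: 0% = uninhibited enzyme and -100% = no enzyme or full thiadiazolimine inhibition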). A digest of the protocol: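 Purified human PKM2 (0.1 nM) with 0.5 mM PEP (Km) and 0.1 mM ADP in 50 mM imidazole pH 7.2, KCl, MgCl2, 1 h at room temperature; ATP formed read by coupled luciferase luminescence. Normalized to no-enzyme/110 uM thiadiazolimine inhibition; 0.3 nM enzyme column for activation.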

Assay [17] has as its target Alpha-galactosidase A (Homo sapiens) (UniProt P06280). Put plainly: Counterscreen for Glucocerebrosidase Inhibitors: qHTS Assay for Human alpha-Galactosidase at pH 4.5 (AID 992). Further: 0% is about no effect. Summed up:
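Human enzyme (2 nM) with 80 uM 4-methylumbelliferyl alpha-D-galactopyranoside in 50 mM citric acid, 0.005% Tween-20, pH 4.5, 20 min at room temperature. Compounds 0.7 nM–77 uM; fluorescence Ex 365/Em 440 after pH 10 stop; AC50 from Hill fits.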
(In general: Counterscreens check selectivity or assay interference.)

Assay [18] deals with alpha-glucosidase (Oryza sativa, rice) (UniProt Q653V4). Description: Counterscreen for Glucocerebrosidase Inhibitors: qHTS Assay for Rice alpha-Glucosidase at pH 5.0 (AID 997).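 Further: 0% = full activity with enzyme and -100% = basal without enzyme.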 A digest of the protocol:
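Rice alpha-glucosidase (4 nM final) with 400 uM 4-methylumbelliferyl-alpha-D-glucopyranoside in citrate buffer pH 5.0, 20 min at room temperature, stopped at pH 10; fluorescence 365/440 nm, compounds 0.7 nM–77 uM, AC50 from Hill fits.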

A short description of assay [19]: qHTS Assay for Lipid Storage Modulators (AID 1519; calls by dose curve). Particulars: Drosophila S3 cells, BODIPY lipid droplet/cell ratio, laser cytometry, cells loaded with oleic acid; for activity change, negative = inhibition: at 25.7 µM (top of the series). A digest of the protocol: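 Cells seeded at 5,000 per well were treated with compounds over a concentration series and loaded with oleic acid (400 uM, as added). Lipid droplet fluorescence (488 nm excitation, 500-530 nm channel) was read by laser-scanning cytometry and normalized to 20 uM Triacsin C.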

Assay [20] deals with Ubiquitin carboxyl-terminal hydrolase 1 (Homo sapiens) (UniProt O94782). Put plainly: Inhibitors of USP1/UAF1: Pilot qHTS (AID 504865).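 Further: rhodamine fluorescence freed from ubiquitin-rhodamine substrate followed over time; top concentration of the series differs between compounds; on the % scale 0 is the no-effect control and ±100 the full control effect; nearly all actives have a fitted effect of over 35% in size.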 A digest of the protocol: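 USP1/UAF1 complex (1nM) preincubated with compound 15 min at room temperature, then Ub-Rho substrate (150nM final) added. Fluorescence read kinetically at 480/540 nm, 6 reads every 60 seconds. Buffer: 50mM HEPES pH 7.8, 0.5mM EDTA, 0.1 mg/ml BSA, 1mM TCEP, 0.01% Tween-20.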

In assay [21] the target is DNA dC->dU-editing enzyme APOBEC-3G (Homo sapiens) (UniProt Q9HC16). Description: qHTS for inhibitors of Vif-A3G interactions: Validation (AID 588379). Further: 0% is about no effect. Summed up:
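HeLa cells stably expressing Vif and A3G-eYFP, 700 cells/well, incubated overnight at 37 deg C, then exposed to compound overnight at 37 deg C. Inhibition of Vif-mediated degradation read as increased yellow fluorescence (Ex 488/Em 500-530) by laser-scanning cytometry.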

For assay [22], the system named is Zika virus NS2B-NS3 protease. Description: Primary screen GU AMC qHTS for Zika virus inhibitors (AID 1347154).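 Further: 0% = no-inhibitor control and -100% = no-enzyme control; nearly all actives have a fitted effect of over 70% in size.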 A digest of the protocol:
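Unlinked Zika NS2B hydrophilic domain/NS3 protease domain noncovalent complex (25 nM final) in 10 mM Tris-HCl pH 8.0, 0.01% Tween 20, with AMC peptide substrate. Fluorescence (ex 340, em 450 nm) change over 15 min, room temperature; percent inhibition fitted to 4-parameter Hill equation.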

Assay [23] can be described thus: Primary qHTS for small molecule stabilizers of the endoplasmic reticulum resident proteome: Secreted ER Calcium Modulated Protein (SERCaMP) assay (AID 1508630). Further: on the % scale 0 is the no-effect control and ±100 the full control effect. A digest of the protocol:
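GLuc-SERCaMP-expressing SH-SY5Y cells, pretreated 16 h with compound, are challenged with thapsigargin to empty ER calcium stores; after 4 h, coelenterazine is added directly to the medium and luminescence is imaged.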

Assay [24] in a line: Stat Signaling Pathway (AID 446; active means well fitted curve in either direction with a large enough effect, not every such curve was filed as active). As to conditions: ME-180 SIE beta-lactamase reporter, IL-6 stimulated, 5 h. A digest of the protocol: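 ME-180 cells carrying a SIE-driven beta-lactamase reporter are stimulated with 40 pM IL-6 for 5 h at 37C in the presence of compound. The 460/530 nm FRET substrate ratio is read after 2.5 h at RT. Data are normalised to 300 pM IL-6 and to 125 nM JAK inhibitor controls.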

The mark [25] stands for this setting: measured here: cell count channel max response.
Where [26] appears, read: measured here: lipid channel max response.

Sequence of 3',5'-cyclic-AMP phosphodiesterase 4B (Homo sapiens) (Q07343 whole entry, looked up): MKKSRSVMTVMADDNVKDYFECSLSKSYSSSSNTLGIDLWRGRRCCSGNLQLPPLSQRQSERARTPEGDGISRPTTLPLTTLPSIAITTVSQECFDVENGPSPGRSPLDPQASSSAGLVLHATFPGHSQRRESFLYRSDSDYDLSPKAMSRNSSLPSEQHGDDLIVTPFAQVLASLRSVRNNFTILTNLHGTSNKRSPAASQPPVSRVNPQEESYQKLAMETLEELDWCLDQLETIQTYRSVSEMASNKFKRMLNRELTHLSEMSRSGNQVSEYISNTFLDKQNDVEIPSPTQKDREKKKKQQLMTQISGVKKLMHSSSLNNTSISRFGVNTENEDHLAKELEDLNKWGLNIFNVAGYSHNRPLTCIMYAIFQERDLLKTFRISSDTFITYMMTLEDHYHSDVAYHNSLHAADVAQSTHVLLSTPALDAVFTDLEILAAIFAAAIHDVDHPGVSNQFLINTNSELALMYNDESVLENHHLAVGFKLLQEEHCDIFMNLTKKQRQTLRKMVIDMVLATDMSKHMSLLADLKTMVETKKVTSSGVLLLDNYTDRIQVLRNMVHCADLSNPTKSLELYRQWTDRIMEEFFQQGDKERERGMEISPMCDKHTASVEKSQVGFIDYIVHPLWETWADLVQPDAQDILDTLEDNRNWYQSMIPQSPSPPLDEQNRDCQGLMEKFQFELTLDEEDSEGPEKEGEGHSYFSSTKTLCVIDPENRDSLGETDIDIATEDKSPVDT
Sequence of Cytochrome P450 2D6 (Homo sapiens) (P10635 whole entry, looked up): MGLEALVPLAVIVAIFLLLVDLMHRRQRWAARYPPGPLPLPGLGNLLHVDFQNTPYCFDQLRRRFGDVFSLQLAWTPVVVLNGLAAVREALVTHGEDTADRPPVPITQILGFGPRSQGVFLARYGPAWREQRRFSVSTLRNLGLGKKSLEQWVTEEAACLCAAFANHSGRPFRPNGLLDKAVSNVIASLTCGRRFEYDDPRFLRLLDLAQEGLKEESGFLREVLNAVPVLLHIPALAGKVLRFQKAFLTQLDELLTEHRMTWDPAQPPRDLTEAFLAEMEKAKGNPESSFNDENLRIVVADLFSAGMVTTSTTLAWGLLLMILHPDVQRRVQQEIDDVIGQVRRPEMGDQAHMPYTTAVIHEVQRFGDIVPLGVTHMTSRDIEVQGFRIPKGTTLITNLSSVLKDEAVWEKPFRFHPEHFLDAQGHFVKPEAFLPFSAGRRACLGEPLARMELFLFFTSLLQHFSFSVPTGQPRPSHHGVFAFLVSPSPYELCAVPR
Sequence of Cytochrome P450 3A4 (Homo sapiens) (P08684 whole entry, looked up): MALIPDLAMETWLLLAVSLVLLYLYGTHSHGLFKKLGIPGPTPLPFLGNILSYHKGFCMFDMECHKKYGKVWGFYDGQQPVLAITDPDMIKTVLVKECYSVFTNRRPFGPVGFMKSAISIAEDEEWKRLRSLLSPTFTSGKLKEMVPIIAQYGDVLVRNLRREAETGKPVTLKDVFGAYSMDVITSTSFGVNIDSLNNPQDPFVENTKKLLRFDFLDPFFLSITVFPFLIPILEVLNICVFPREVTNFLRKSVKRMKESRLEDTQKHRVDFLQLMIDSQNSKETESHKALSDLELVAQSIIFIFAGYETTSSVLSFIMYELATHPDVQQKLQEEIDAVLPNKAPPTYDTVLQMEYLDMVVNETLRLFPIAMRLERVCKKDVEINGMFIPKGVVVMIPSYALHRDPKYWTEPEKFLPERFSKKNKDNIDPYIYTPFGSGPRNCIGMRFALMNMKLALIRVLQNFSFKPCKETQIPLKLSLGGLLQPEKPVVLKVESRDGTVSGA
Sequence of Glucocorticoid receptor (Homo sapiens) (P04150 whole entry, looked up): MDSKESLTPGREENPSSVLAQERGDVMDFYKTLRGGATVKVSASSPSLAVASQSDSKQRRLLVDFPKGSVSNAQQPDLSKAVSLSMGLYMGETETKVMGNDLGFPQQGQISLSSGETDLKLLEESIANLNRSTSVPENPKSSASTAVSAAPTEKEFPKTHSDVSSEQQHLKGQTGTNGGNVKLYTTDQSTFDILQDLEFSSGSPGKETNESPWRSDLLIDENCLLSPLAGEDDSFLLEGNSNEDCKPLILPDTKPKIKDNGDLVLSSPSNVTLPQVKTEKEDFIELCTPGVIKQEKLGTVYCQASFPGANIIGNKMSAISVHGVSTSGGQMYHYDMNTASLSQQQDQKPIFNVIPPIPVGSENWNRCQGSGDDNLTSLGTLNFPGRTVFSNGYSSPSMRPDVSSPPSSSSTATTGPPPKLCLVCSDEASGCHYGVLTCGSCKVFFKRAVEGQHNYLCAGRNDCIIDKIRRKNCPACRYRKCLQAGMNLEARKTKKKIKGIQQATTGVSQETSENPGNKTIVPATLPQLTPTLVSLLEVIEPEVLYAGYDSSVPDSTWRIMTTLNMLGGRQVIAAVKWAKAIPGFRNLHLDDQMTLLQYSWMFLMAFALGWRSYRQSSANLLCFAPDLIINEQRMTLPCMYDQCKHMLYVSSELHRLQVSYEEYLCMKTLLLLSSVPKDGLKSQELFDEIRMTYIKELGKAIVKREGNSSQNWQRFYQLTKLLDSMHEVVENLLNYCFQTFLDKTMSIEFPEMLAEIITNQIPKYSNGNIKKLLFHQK
Sequence of Pyruvate kinase (Leishmania mexicana) (Q27686 2-499 E452W): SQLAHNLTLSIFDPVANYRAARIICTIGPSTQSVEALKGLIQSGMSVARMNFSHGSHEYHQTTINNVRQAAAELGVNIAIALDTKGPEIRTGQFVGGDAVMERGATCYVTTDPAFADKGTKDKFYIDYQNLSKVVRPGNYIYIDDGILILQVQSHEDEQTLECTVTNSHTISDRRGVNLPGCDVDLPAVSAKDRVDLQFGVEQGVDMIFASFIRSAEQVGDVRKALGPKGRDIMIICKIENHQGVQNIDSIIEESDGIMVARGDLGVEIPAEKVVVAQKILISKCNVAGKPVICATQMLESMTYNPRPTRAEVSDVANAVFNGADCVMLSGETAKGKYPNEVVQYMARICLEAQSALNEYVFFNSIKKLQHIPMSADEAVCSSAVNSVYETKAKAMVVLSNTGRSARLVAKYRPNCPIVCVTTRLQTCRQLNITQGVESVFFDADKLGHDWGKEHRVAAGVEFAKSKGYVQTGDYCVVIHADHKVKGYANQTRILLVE
Sequence of Guanine nucleotide-binding protein G(i) subunit alpha-1 (Homo sapiens) (P63096 whole entry, looked up): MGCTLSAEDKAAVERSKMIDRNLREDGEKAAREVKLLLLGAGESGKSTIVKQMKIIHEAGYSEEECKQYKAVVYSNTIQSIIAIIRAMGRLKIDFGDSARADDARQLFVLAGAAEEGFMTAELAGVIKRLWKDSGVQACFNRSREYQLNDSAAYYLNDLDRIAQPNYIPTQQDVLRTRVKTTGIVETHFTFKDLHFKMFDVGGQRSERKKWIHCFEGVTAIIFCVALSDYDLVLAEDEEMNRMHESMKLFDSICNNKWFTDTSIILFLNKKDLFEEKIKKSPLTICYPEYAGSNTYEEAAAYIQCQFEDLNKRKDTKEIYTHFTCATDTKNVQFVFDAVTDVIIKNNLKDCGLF
Sequence of Cytochrome P450 2C19 (Homo sapiens) (P33261 whole entry, looked up): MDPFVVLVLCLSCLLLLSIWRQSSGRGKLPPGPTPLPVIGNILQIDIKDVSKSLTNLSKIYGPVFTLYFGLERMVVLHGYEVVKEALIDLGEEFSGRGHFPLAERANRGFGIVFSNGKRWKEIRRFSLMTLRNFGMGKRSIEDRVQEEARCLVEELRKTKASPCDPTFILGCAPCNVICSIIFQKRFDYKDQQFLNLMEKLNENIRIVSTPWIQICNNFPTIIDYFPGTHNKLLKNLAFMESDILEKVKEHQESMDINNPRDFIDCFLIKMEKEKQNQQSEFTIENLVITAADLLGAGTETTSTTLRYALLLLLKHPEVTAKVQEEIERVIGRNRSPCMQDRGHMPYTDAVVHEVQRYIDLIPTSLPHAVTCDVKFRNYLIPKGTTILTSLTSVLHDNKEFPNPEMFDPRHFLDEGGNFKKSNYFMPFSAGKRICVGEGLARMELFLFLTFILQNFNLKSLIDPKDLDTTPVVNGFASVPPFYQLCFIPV
Sequence of Cytochrome P450 1A2 (Homo sapiens) (P05177 whole entry, looked up): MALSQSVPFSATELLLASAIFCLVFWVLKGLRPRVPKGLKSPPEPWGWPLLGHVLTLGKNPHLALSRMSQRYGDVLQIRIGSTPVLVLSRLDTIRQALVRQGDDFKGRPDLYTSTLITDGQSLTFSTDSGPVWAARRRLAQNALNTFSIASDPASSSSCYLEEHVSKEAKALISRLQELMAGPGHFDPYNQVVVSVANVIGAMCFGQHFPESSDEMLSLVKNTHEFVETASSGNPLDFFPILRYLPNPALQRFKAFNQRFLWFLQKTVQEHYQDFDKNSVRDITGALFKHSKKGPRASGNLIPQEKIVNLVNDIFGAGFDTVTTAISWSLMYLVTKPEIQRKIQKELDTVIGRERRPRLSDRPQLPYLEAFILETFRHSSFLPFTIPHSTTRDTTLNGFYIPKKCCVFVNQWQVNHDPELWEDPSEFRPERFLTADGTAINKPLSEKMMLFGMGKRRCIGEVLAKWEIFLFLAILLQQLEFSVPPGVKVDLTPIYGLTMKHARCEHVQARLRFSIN
Sequence of Pyruvate kinase PKM (Homo sapiens) (P14618 whole entry, looked up): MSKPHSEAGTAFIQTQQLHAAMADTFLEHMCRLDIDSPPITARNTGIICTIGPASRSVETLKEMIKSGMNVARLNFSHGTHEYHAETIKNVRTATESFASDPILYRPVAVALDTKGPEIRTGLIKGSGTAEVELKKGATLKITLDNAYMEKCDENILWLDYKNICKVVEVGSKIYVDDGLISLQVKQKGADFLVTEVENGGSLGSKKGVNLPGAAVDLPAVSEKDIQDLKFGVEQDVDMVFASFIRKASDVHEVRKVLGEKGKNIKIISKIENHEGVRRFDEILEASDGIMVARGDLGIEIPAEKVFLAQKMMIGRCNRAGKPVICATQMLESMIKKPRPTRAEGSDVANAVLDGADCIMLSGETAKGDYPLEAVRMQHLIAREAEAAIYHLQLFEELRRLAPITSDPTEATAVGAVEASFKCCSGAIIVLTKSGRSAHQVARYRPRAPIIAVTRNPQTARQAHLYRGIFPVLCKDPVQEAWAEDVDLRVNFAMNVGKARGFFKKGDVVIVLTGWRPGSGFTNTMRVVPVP

As to `CC1=C(\C=C/C(C)=C/C=C\C(C)=C\C(=O)O)C(C)(C)CCC1`, the activity change, negative = inhibition in assay [1] (at 17.2 µM (top of the series)) is -3.06% (inactive) and -11.4% (inactive); in [1] (at 38 µM (top of the series)), -26.4% (inactive) and 3.96% (inactive); in assay [3] (at 38 µM (top of the series)) it was 4.1% (inactive); in assay [19], 0.599% (inactive) and 0.957% (inactive). The Potency entry was “inactive and 20 µM (active)” in [2]; > 46 µM (inactive) and > 20.6 µM (inactive) in [4]; > 46 µM (inactive) and > 20.6 µM (inactive) in [5]; “inactive and 2 µM (active)” in assay [10]; “inactive and 5.01 µM (active) and 12.6 µM (active)” in [11]. The Potency entry in [6], in [7], in [9], in assay [13], in assay [15] and in assay [20] was “inactive” each time. In addition, the Potency result in assay [21], in assay [22] and in assay [23] was “inactive” in each case. Further, the molecule was classed as inactive in assay [8], in [12], in [14], in [16], in [17] and in assay [18]. In addition, the max response in assay [19] (setting [25]) was -6.58% and 5.14%; in assay [19] (setting [26]), -6.6% and 8.88%.

For `C[C@@H](CCc1ccc(O)cc1)NCCc1ccc(O)c(O)c1`, the activity change, negative = inhibition was 1.11% (inactive) in assay [1] (at 17.2 µM (top of the series)); -3.98% (inactive) in assay [1] (at 38 µM (top of the series)); -17.4% (inactive) in assay [3] (at 17.2 µM (top of the series)); -12.7% (inactive) in assay [3] (at 38 µM (top of the series)); 0.472% (inactive) in assay [19]. The Potency entry in assay [2], in [7], in assay [9], in assay [15], in assay [20] and in assay [21] was “inactive” each time. The Potency result in [22] and in [23] was “inactive” each time. In addition, the activity, negative = inhibition in assay [24] (at 17.2 µM (top of the series)) is 13.9% (inactive); in assay [24] (at 38 µM (top of the series)) it was -16.8% (inactive). Further, the Potency is > 46 µM (inactive) and > 20.6 µM (inactive) in [4]; > 46 µM (inactive) and > 20.6 µM (inactive) in assay [5]. Besides, the outcome in assay [8], in [16], in assay [17] and in [18] was inactive. The max response was found to be 1.22% in assay [19] (setting [25]) and 2.79% in assay [19] (setting [26]).

`CC(C)[C@@H]1NC(=O)[C@H](Cc2ccccc2)NC(=O)[C@@H](CC(=O)O)NC(=O)CNC(=O)[C@H](CCCNC(=N)N)NC1=O`: the Potency entry in [22] and in assay [23] was “inactive” throughout.
